This is part of a sample that, as a whole, favours compounds with a hit. Of some 83,000 tested, about 20% had one in any assay.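 A percent growth of 40 corresponds to 60% growth inhibition; 0 means no net growth; -100 means all cells died. Active threshold: below 10.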 Active and inactive are the calls of the source.
test system: HL-60(TB) leukemia; experiment: NCI-60 one-dose screen, 48 h (100 = growth as untreated, 0 = no growth, -100 = all killed); conditions: 10 µM unless noted

| Compound | growth |
| --- | --- |
| COc1ccc(/C=C2\CN(C(=O)C(Cl)Cl)C/C(=C\c3ccc(OC)cc3)C2=O)cc1 | -11.9% (active) |
| O=C(CN1CCN(c2cc3c(cc2F)c(=O)c(C(=O)O)cn3C2CC2)CC1)N/N=C/c1ccncc1 | 98% (inactive) |
| Cc1ccccc1/C=C/C(=O)c1cccc(OCCCCOc2cccc(C(=O)/C=C/c3ccccc3C)c2)c1 | 81.8% (inactive) |
| COc1ccc(C(=O)Cn2c(C(=O)c3ccc(OC)cc3)nc3ccccc32)cc1 | -50.7% (active) |
| COc1ccc2c(c1)c(-c1nc(-c3cn(C)c4ncccc34)cs1)cn2CCO | 82.4% (inactive) |
| CC1(C)CC(=O)c2c(nc3ccc(Cl)cc3c2-c2ccccc2)C1 | 82.3% (inactive) |
| CCOC(=O)C(=Cc1ccc(C#N)cc1)C(=O)OCC | -33.2% (active) |
| COc1cc(CNS(=O)(=O)c2ccc(C)cc2)ccc1OCc1cn(-c2ccccc2)nn1 | 85.2% (inactive) |
| C1=C(c2ccccc2)C(c2ccc(OCCN3CCCCC3)cc2)Oc2ccccc21 (stereo not given) | 62.7% (inactive) |
| CCn1cc(CNc2ccc(C(=O)Nc3cc4cc(OC)c(OC)cc4c(C)n3)cc2)cn1 | 32.8% (inactive) |
| COc1cccc(N2CCN(c3cccc(C)n3)CC2)c1 | 100% (inactive) |
| COc1cccc(CNc2nnc(C)c(C)n2)c1O | 95.9% (inactive) |
| O=C(CSc1nnc(-c2ccc(NC(=O)c3cccnc3)cc2)o1)Nc1cccc(Br)c1 | 96.1% (inactive) |
| O=C(Nc1nc2cccc(-c3ccc(CN4CCS(=O)(=O)CC4)cc3)n2n1)C1CC1 | 66.4% (inactive) |
| Cc1cc2ccccn2c1C(=O)c1ccc(C(=O)c2ccccc2)cc1 | -14.6% (active) |
| Cc1ccc(N2C3c4ccccc4N(S(=O)(=O)c4ccc(C)cc4)C2c2ccccc2N3S(=O)(=O)c2ccc(C)cc2)cc1 | 80.5% (inactive) |
| COc1ccc(S(=O)(=O)NCCCNc2cc(-c3c(-c4cccc(OC)c4)nc4sccn34)ccn2)cc1 | 32.7% (inactive) |
| Cn1cc(-c2csc(-c3cn(C)c4ncccc34)n2)c2ccccc21 | -3.85% (active) |
| C#CCNC(=O)[C@H](Cc1ccccc1)NC(=O)[C@]12CC[C@@H](C(=C)C)[C@@H]1[C@H]1CC[C@@H]3[C@@]4(C)CCC(=O)C(C)(C)[C@@H]4CC[C@@]3(C)[C@]1(C)CC2 | 33% (inactive) |
| CC(C)c1ccc2c(c1)CC[C@H]1[C@](C)(C(=O)OCC#CCN3CCCC3)CCC[C@]21C | 55.5% (inactive) |

| Compound | growth |
| --- | --- |
| CC[C@@H](C(=O)[C@@H](C)[C@@H](O)[C@H](C)[C@@H]1O[C@@H]([C@@H](CC)C(=O)N(CC)CC)CC[C@@H]1C)C1O[C@]2(C=CC(=O)[C@]3(CC[C@@](C)([C@H]4CC[C@](O)(CC)[C@H](C)O4)O3)O2)[C@H](C)C[C@@H]1C (stereo not given in full) | -36.4% (active) |
| O=S(=O)(NCCCNc1nccc(-c2cn(-c3ccccc3)nc2-c2ccc(Cl)c(O)c2)n1)c1ccccc1 | 83.4% (inactive) |
| O=c1[nH]c(=O)n(Cc2ccc(F)cc2)cc1F | 88.7% [50 µM] (inactive) |
| COC1=CC(c2ccc[nH]2)=N/C1=C\c1[nH]c(C)c(CC(=O)OCc2ccccc2)c1CCC(=O)OCc1ccccc1 | -31.1% (active) |
| CCc1nc2ccccc2[nH]1 | 105% (inactive) |
| N#C/C(=C1\SC(=O)CN1c1ccccc1)c1nc2ccccc2s1 | 92.8% (inactive) |
| CCCCCc1c(C)[nH]c(/C=C2\N=C(c3ccc[nH]3)C=C2CC)c1C | -62% (active) |
| O=C(/C=C/c1cccc(O)c1)c1cccc(-n2cc(-c3ccc4ccccc4c3)[nH]c2=O)c1 | -21.5% (active) |
| S=c1n(CNc2ccc(Cl)nn2)nc(-c2cc(Cl)cc(Cl)c2Cl)n1/N=C/c1ccc(Cl)cc1 | 3.47% (active) |
| O=C(NC(=S)N1CC=CCC1)c1ccccc1 | 125% (inactive) |
| Cc1ccc(C(=O)c2ccc(CC(=O)N=Nc3c(O)[nH]c4ccc(OC(F)(F)F)cc34)n2C)cc1 | 94.6% (inactive) |
| Cc1cccc(NC(=O)N/C(N)=N/c2nc3ccccc3s2)c1 | 5.69% (active) |
| O=C(N/N=C\c1cccc([N+](=O)[O-])c1)N/N=C/c1cccc([N+](=O)[O-])c1 | 107% (inactive) |
| CCCCCCCCCCCCSC1=C(Cl)C(=O)C(OC)=C(OC)C1=O | -46.2% (active) |
| S=C(Nc1ccccc1)c1ccccn1 | 107% (inactive) |
| CCN1C(=S)N(CC)C2C1NC(=S)N2/N=C/C=C/c1ccccc1 (stereo not given) | -22.2% (active) |
| Cc1ccc(S(=O)(=O)OC[C@@]2(C)CC[C@]3(C)CC[C@]4(C)C(=CC[C@@H]5[C@@]6(C)CCCNC(C)(C)[C@@H]6CC[C@]54C)[C@@H]3C2)cc1 | -63% (active) |
| CN1CCN(c2ccc(OC(F)(F)F)c(Nc3ncc4c(n3)-c3c(c(C(N)=O)nn3CCO)CC4)c2)CC1 | -20.5% (active) |
| O=C(Nc1ccc(F)cc1)Nc1ccc(NC(=O)c2cc(Cl)nc3ccccc23)cc1 | 63.9% (inactive) |
| Clc1ccc(COc2ccc(Nc3ncnc4onc(-c5ccccc5)c34)cc2)cc1 | 98.8% (inactive) |

— PubChem BioAssay (NCI)
